Molecules are shown by their SMILES. Where a structure was tested more than once in an assay, its records may differ in their call. Activity calls are given as the source filed them. How the source made its calls: active means hit-call score of the fitted dose curve at least 0.9, where 1 is the maximum; inactive means score below 0.9.

Usually AC50 stands for the midpoint of the concentration-response curve, whichever way the signal moves.

Read-out in the experiment: Pro-epidermal growth factor (Homo sapiens) (UniProt P01133)
The experiment is described as follows: LTEA_HepaRG_EGF: Life Technologies and Expression Analysis (LTEA) Assay for Epidermal growth factor (EGF) using HepaRG (AID 2283489). Conditions: mRNA level, 48 h; actives raise or lower the signal. The procedure:
LTEA_HepaRG is a cell based, multiplexed-readout assay that uses HepaRG, a human liver cell line, with measurements taken at 48 hours after chemical dosing on a 96-well plate.LTEA_HepaRG_EGF is one of 102 assay component(s) measured in the LTEA HepaRG cell culture assay. It is a marker of Cell proliferation, survival, death.Data from the assay component LTEA_HepaRG_EGF was analyzed into 1 endpoint. This assay endpoint, LTEA_HepaRG_EGF, was analyzed with bidirectional fitting relative to DMSO as the negative control and baseline of activity. Using a type of inducible reporter, measures of mRNA induction for gain or loss-of-signal activity can be used to understand regulation of transcription factor activity. To generalize the intended target to other relatable targets, this assay endpoint is annotated to the growth factor intended target family, where the subfamily is EGF-like domain.
A total of 1060 chemcials from the ToxCast library were tested in eight-point concentration-response experiments. Cell culture and cytotoxicity assays were conducted at Thermo Fisher Scientific's Custom Services facility (Madison, WI). A single lot of human HepaRG cells (Thermo Fisher Scientific, Frederick, MD) was used for the cell culture experiments. 96-well format collagen type I coated plates of human HepaRG cells were prepared using established methods. Briefly, cryopreserved HepaRG cells were thawed, plated at a density of approximately 100,000 cells/well in HepaRG Thaw, Plate, and General Purpose media (HPRG770, Thermo Fisher Scientific), and incubated for 48 hours. 0.5% DMSO was selected as vehicle control to balance the requisite need of DMSO in HepaRG cultures to maintain differentiation (for example, baseline metabolism, proportions of hepatocytes vs. cholangiocytes), while enabling further hepatic receptor pathway activation (for example, PXR and CAR) in response to chemical exposure. 48 hours after plating, the culture medium was replaced with HepaRG Serum-Free Incudtion Media. Cells were exposed to each test chemical in duplicate and maintained in CO2 incubators for another 48 hours. Chemical plates were thawed to room temperature and 200x concentrations of treatment groups were prepared. 8-point conentration-reponse curves were made with the highest exposure at 100 uM, followed by half-log dilutions, all in 0.5% DMSO. Each test plate contained variouse controls, induction positive controls (1mM phenobarbital), cytotoxicity positive controls ([…] aflatoxin B1), vehicle controls (0.5% DMSO), and total lysis controls (0.5% DMSO). Cell morphology images were taken using an Essen IncuCyte FLR automated microscope, with six 96-well plates imaged in about 24 minutes. Images were captured and exported and JPEG files. Spent culture media was transfered to black-well plates for the LDH assay, and remaining media was sorted at -80 C for later use. Cells were treated with RLT buffer and frozen until shipped for gene expression analysis. Total RNA was isolated from the cell suspension in 75 uL of Buffer RLT (Qiagen, Germantown, MD 20874) by Quintiles/Expression Analysis (Durham, NC) using a custom isolation procedure. Total RNA from each plate well was transferred to a preamplification plate. Fluidigm's 96.96 Dynamic ArrayTM (Fluidigm, Amsterdam, the Netherlands) technology was used for gene expression analyses by quantitative reverse transcription polymerase chain reaction (qRT-PCR, performed by Quintiles/Expression Analysis, Durham, NC)89. Standard TaqManTM Assays (Applied Biosystems/ThermoFisher Scientific, Foster City, CA) were used to assess the expression of 93 genes selected based on their selectivity and sensitivity to important hepatic receptors known to be modulated by environmental chemicals; importance in human hepatocyte functionality; and hepatotoxicity. […]
With `Cc1ccccc1N`, the result was inactive.
For the compound `C[C@@H]1C[C@@H]([C@H](O)CC2CC(=O)NC(=O)C2)C(=O)[C@@H](C)C1`, the AC50 was 2.36 µM (active).
As for `C[C@]12CCC(=O)C[C@@H]1CC[C@@H]1[C@@H]2CC[C@]2(C)[C@@H](O)CC[C@@H]12`, the result was inactive.
Same read-out and setting: for `NC(=O)O` the value was “inactive”.
Regarding `CC(C)(c1ccccc1)c1ccc(O)c(C(C)(C)c2ccccc2)c1`, the AC50 is 29.4 µM (active).
With `O=C(O)C(F)(F)C(F)(F)C(F)(F)C(F)(F)C(F)(F)C(F)(F)F`, the call was inactive.
With `O=C(O)C(F)(F)C(F)(F)C(F)(F)C(F)(F)C(F)(F)C(F)(F)C(F)(F)C(F)(F)C(F)(F)C(F)(F)F`, the call was inactive.
With `O=c1[nH]c(=O)[nH]c(=O)[nH]1`, the result was inactive.
Turning to `COc1cc(-c2ccc(N)c(OC)c2)ccc1N`, the compound was classed as inactive and the AC50 was 13.3 µM (active).
In the case of `O=C1C2(Cl)C3(Cl)C4(Cl)C(Cl)(Cl)C5(Cl)C3(Cl)C1(Cl)C5(Cl)C24Cl` (centres undefined), the result was inactive.
Still for that read-out and setting: next, `CC(C)(C)c1cc(O)ccc1O`: “inactive”.
Same read-out and setting: next, `C=CC(=O)OCCCCCC(C)C`: “inactive”; `CN(C)N=O`: “inactive”.
Same read-out and setting: next, `Cn1sc(Cl)cc1=O`: “inactive”.
Consider `Oc1cccc2cccnc12`, for which the compound was classed as inactive.
Still for that read-out and setting: next, `O=C(O)C(Cl)(Cl)Cl`: “inactive”; `O=C(Nc1ccc2[nH]ccc2c1)c1cc2cc(F)ccc2n1Cc1cccc(F)c1`: “inactive”; `CC(C)(C)CC(C)(C)c1ccc(O)cc1`: “inactive”.
On to `CCOP(=S)(OCC)SCSP(=S)(OCC)OCC`, for which the call was inactive.
Still for that read-out and setting: next, `CCC(=O)C(CC(C)N(C)C)(c1ccccc1)c1ccccc1` (centres undefined): “inactive”.
Regarding `CC12CC1(C)C(=O)N(c1cc(Cl)cc(Cl)c1)C2=O` (centres undefined), the compound was called inactive.
The same measure, in the same setting: next, `ClC1(Cl)C2(Cl)C3(Cl)C4(Cl)C(Cl)(Cl)C5(Cl)C3(Cl)C1(Cl)C5(Cl)C24Cl` (centres undefined): “inactive”; `CCOP(=S)(OCC)Oc1nc(Cl)c(Cl)cc1Cl`: “inactive”; `ClCC(Cl)CCl`: “inactive”.
As for `CC(C)(OO)c1ccccc1`, the result was inactive.
Turning to `O=[N+]([O-])c1ccc(O)c([N+](=O)[O-])c1`, the AC50 was 12.9 µM (active).
Consider `CCC(C)(C)c1ccc(O)c(C(C)(C)CC)c1`, for which the compound was classed as inactive.
Regarding `CCN1CCC2(CC1)COc1cc3c(cc12)N(C(=O)c1ccc(-c2ccc(-c4nnc(C)o4)cc2C)cc1)CC3`, the result was inactive.

Source of the values: PubChem BioAssay (EPA / NIEHS).
